{"source": "PubChem BioAssay AID738", "about": "(SRMLSC, 2007)", "note": "Hit rate of the full screen: of about 98,000 compounds, about 4,900 (5%) were called active. No stated cut-off is given here; in the data, active means inhibition above about 30%; inactive means the rest. The entries come from a sample that favours actives as a whole."}
{"assay": "growth inhibition of yeast control strain, primary screen, counter-screen for post-Golgi transport modulator project (AID 738)", "conditions": "efflux-deficient yeast background strain, growth absorbance A615, 16 h; at 10 µM; hits give high values"}
{"molecule": "COc1ccc(N2CCN(C(c3cc4ccc(C)cc4[nH]c3=O)c3nnnn3C3CCCC3)CC2)cc1", "note": "(configuration not stated)", "inhibition": "-0.59% (inactive)"}
{"molecule": "Cn1nnnc1SCC(=O)Nc1ccccc1C(=O)NC1CC1", "inhibition": "2.02% (inactive)"}
{"molecule": "COc1ccc(C2C=C(c3ccc(Br)cc3)Nc3nc(NS(C)(=O)=O)nn32)cc1", "note": "(configuration not stated)", "inhibition": "-3.73% (inactive)"}
{"molecule": "CCC(C)NC(=O)c1c(N)n(/N=C/c2cccs2)c2nc3ccccc3nc12", "note": "(configuration not stated)", "inhibition": "-2.86% (inactive)"}
{"molecule": "C=CCCC(=O)Nc1nc(C)c(-c2csc(Nc3ccc(Cl)cc3)n2)s1", "inhibition": "50.3% (active)"}
{"molecule": "CCOC(=O)Nc1ccc(S(=O)(=O)N(C)C(C)C)cc1", "inhibition": "4.8% (inactive)"}
{"molecule": "CN(C(=O)CSc1nnc(N)s1)c1c(N)n(Cc2ccccc2)c(=O)[nH]c1=O", "inhibition": "7.66% (inactive)"}
{"molecule": "FC(F)(F)c1cccc(NC(=S)Nc2cccc(Cl)c2)c1", "inhibition": "35.1% (active)"}
{"molecule": "Cc1nnc(NC(=O)Cn2c(=O)sc3ccccc32)s1", "inhibition": "-3.03% (inactive)"}
{"molecule": "CCN(CC)C(=O)CSc1nnc(CNc2ccc(F)cc2)n1Cc1ccco1", "inhibition": "7.51% (inactive)"}
{"molecule": "O=C(O)c1ccc(NS(=O)(=O)c2cccc3nsnc23)cc1", "inhibition": "18% (inactive)"}
{"molecule": "O=C(CSc1nnc(-c2cccs2)n1Cc1ccccc1)N1CCc2ccccc2C1", "inhibition": "40.2% (active)"}
{"molecule": "O=C(CN1CCN(S(=O)(=O)c2ccc3ccccc3c2)CC1)NC(=O)NC1CCCCC1", "inhibition": "19.7% (inactive)"}
{"molecule": "COc1cccc(-c2nnc(SCCOc3ccc4c(C)cc(=O)oc4c3)o2)c1", "inhibition": "7.69% (inactive)"}
{"molecule": "COC(=O)c1[nH]c2cccc(C)c2c1NC(=O)CN1CCCc2ccccc21", "inhibition": "19.7% (inactive)"}
{"molecule": "Cc1ccccc1CS(=O)(=O)CC1(O)CCN(C(=O)c2cccc(C(F)(F)F)c2)CC1", "inhibition": "4.49% (inactive)"}
{"molecule": "CC1CCc2c(sc(NC(=O)c3ccc(Cn4cc(Br)cn4)o3)c2C(N)=O)C1", "note": "(configuration not stated)", "inhibition": "10.8% (inactive)"}
{"molecule": "Cc1ccsc1C(C(=O)NC1CCCCC1)N(C(=O)Cc1cccs1)C1CC1", "note": "(configuration not stated)", "inhibition": "34.2% (active)"}
{"molecule": "CCOc1ccc(N=C2NC(=O)S/C2=C\\c2ccc(O)cc2)cc1", "inhibition": "41.5% (active)"}
{"molecule": "CCOc1cccc(C(=O)Nc2cnn(Cc3ccccc3)c2)c1", "inhibition": "-4.4% (inactive)"}
{"molecule": "O=C(NC(Nc1nc2ccc([N+](=O)[O-])cc2s1)(C(F)(F)F)C(F)(F)F)c1ccccc1", "inhibition": "89.5% (active)"}
{"molecule": "COc1ccc(CC(=O)Nc2ccc(-c3nnc(-c4ccc(C)cc4)o3)cc2)cc1", "inhibition": "5.16% (inactive)"}
{"molecule": "O=C(CSc1nnnn1C1CCCC1)Nc1ccc2c(c1)OCCO2", "inhibition": "-2.44% (inactive)"}
{"molecule": "Cc1cccc(Cn2c(SCCO)nc3c2c(=O)n(C)c(=O)n3C)c1", "inhibition": "3.8% (inactive)"}
{"molecule": "CN1CCN(S(=O)(=O)c2ccc(N3CCN(S(=O)(=O)c4cccs4)CC3)nc2)CC1", "inhibition": "4.14% (inactive)"}
{"molecule": "COc1cccc(-c2nc(S(=O)(=O)c3ccccc3)c(N3CCOCC3)o2)c1", "inhibition": "15.6% (inactive)"}
{"molecule": "Cc1ccc2c(c1)c1ncn(CCC3=CCCCC3)c(=O)c1n2C", "inhibition": "21.9% (inactive)"}
{"molecule": "Cc1ccc2c(c1)N(C(=O)CCC(=O)N1CCc3ccccc3C1)CCO2", "inhibition": "36.4% (active)"}
{"molecule": "Cc1ccc2c(c1)N(CC(=O)N1CCCc3ccccc31)C(=O)C(C)O2", "note": "(configuration not stated)", "inhibition": "5.45% (inactive)"}
{"molecule": "CC(=C1C(=O)c2ccccc2C1=O)N1CCN(c2ccccn2)CC1", "inhibition": "2.92% (inactive)"}
{"molecule": "C=CCNc1cnn(-c2ccc(C)cc2)c(=O)c1Cl", "inhibition": "8.21% (inactive)"}
{"molecule": "O=C(Cn1nnc(-c2ccccc2)n1)NCc1ccc2c(c1)OCO2", "inhibition": "2.85% (inactive)"}
{"molecule": "N#CC1=C(N)N(c2ccc(F)cc2)C(=O)C1", "inhibition": "1.63% (inactive)"}
{"molecule": "O=C1CCN(C(=O)Nc2ccccc2)N1", "inhibition": "1.84% (inactive)"}
{"molecule": "CC(=O)NS(=O)(=O)c1ccc(NC(=O)/C=C/c2ccccc2Cl)cc1", "inhibition": "4.99% (inactive)"}
{"molecule": "Cc1ccc2cc(CCNC(=O)c3c(-c4ccccc4Cl)noc3C)c(=O)[nH]c2c1", "inhibition": "9.09% (inactive)"}
{"molecule": "COc1ccc(NC(=O)/C(Cl)=C(/Cl)S(=O)Cc2ccc(C)cc2)cn1", "note": "(configuration not stated)", "inhibition": "102% (active)"}
{"molecule": "COc1ccc(OC)c(NC(=O)CN2CCN(C(=O)c3ccco3)CC2)c1", "inhibition": "12.4% (inactive)"}
{"molecule": "O=C1CC(c2ccccc2)C(=O)N1c1cccc(O)c1", "note": "(configuration not stated)", "inhibition": "47.5% (active)"}
{"molecule": "CC(C)n1c(C(O)c2ccccc2)nc2ccccc21", "note": "(configuration not stated)", "inhibition": "1.26% (inactive)"}
{"molecule": "COc1ccc(/C=C2/S/C(=N/N=C3\\CC4CCC3(C)C4(C)C)NC2=O)cc1", "note": "(configuration not stated)", "inhibition": "-0.57% (inactive)"}
{"molecule": "Cc1cc(C)nc(NC(=O)C(C)N2C(=O)c3ccccc3C2=O)n1", "note": "(configuration not stated)", "inhibition": "-0.16% (inactive)"}
{"molecule": "CCOC(=O)c1nnn(-c2nonc2-n2cccc2)c1CN1CCOCC1", "inhibition": "-2.3% (inactive)"}
{"molecule": "COC(=O)Cc1nc2ccccc2[nH]1", "inhibition": "0.73% (inactive)"}
{"molecule": "CCOC(=O)c1c(-c2ccc(C)cc2C)csc1NC(=O)CSc1nnnn1C", "inhibition": "66.1% (active)"}
{"molecule": "CC(=O)c1cccc(NC(=O)Nc2ccc(C)cc2)c1", "inhibition": "0.29% (inactive)"}
{"molecule": "C=C(C)Cn1c(N2CCCC2)nc2c1c(=O)[nH]c(=O)n2C", "inhibition": "6.94% (inactive)"}
{"molecule": "COc1cccc(NC(=O)c2nn(C34CC5CC(CC(C5)C3)C4)cc2[N+](=O)[O-])c1", "inhibition": "26.5% (inactive)"}
{"molecule": "N#Cc1ccc(Oc2cc(C(F)(F)F)nc(-c3ccccn3)n2)cc1", "inhibition": "1.51% (inactive)"}
{"molecule": "O=c1c2ccccc2nc2n1C(CSCc1ccccc1)CS2", "note": "(configuration not stated)", "inhibition": "3.79% (inactive)"}
{"molecule": "COC(=O)NC1(C(F)(F)F)NC(=O)N(C2CCCCC2)C1=O", "note": "(configuration not stated)", "inhibition": "-7.51% (inactive)"}
{"molecule": "CCOc1ccc(OCC)c(-c2c(=O)n(OCc3ccc(Cl)cc3)c3ccccc3[n+]2[O-])c1", "inhibition": "11.6% (inactive)"}
{"molecule": "Cc1oc(-c2ccccc2F)nc1CS(=O)(=O)CC(=O)NCCCN(C)C1CCCCC1", "inhibition": "13.5% (inactive)"}
{"molecule": "Cc1ccc(-c2noc(CSc3nnc(-c4ccccc4)n3C)n2)cc1", "inhibition": "22.3% (inactive)"}
{"molecule": "COc1ccc(OCC(=O)NNC(=O)c2ccc(-c3ccccc3)cc2)cc1", "inhibition": "-1.92% (inactive)"}
{"molecule": "CSc1cc(C)n(-c2ccccc2C)c(=S)c1C(C)=O", "inhibition": "4.46% (inactive)"}
{"molecule": "O=C(CSc1nnc(Cc2ccccc2)n1-c1ccccc1)N1CCOCC1", "inhibition": "-1.82% (inactive)"}
{"molecule": "COc1ccccc1N1CCN(C(=O)c2cc(-c3ccc(Cl)c(Cl)c3)on2)CC1", "inhibition": "2.68% (inactive)"}
{"molecule": "CC(C)C(c1nnnn1Cc1ccccc1)N1CCC(C(N)=O)CC1", "note": "(configuration not stated)", "inhibition": "-0.16% (inactive)"}
{"molecule": "O=Cc1c(N2CCN(c3cccc(Cl)c3)CC2)nc2ccccn2c1=O", "inhibition": "20% (inactive)"}
{"molecule": "CCCCC(CCC(=O)Nc1ccc(C(=O)OCC)cc1)C(=O)O", "note": "(configuration not stated)", "inhibition": "-4.81% (inactive)"}
{"molecule": "Cc1c(C(=O)NCc2ccccc2)cnn1-c1ccccc1", "inhibition": "9.12% (inactive)"}
{"molecule": "CCOc1cc2[nH]c(=S)n(CCCN3CCCC3=O)c(=O)c2cc1OCC", "inhibition": "35.1% (active)"}
{"molecule": "O=C(CC(O)(C(F)(F)F)C(F)(F)F)Nc1ccc(Cl)c(Cl)c1", "inhibition": "96.9% (active)"}
{"molecule": "CC1=CC(C)(C)N(C(=O)CSc2nnc(-c3ccccc3)o2)c2ccc(C)cc21", "inhibition": "72.6% (active)"}
{"molecule": "N#Cc1nc(Cc2ccccc2)oc1NCCc1ccccc1", "inhibition": "21.1% (inactive)"}
{"molecule": "Cc1cc(C)cc(NC(=O)N2CCC(NC(=O)c3ccc(F)cc3)CC2)c1", "inhibition": "37.4% (active)"}
{"molecule": "O=C(OCC(O)C(O)COC(=O)c1ccccc1)c1ccccc1", "note": "(configuration not stated)", "inhibition": "5.59% (inactive)"}
{"molecule": "CC1Cc2ccccc2N1CC(=O)Nc1ccc2c(c1)OC(F)(F)O2", "note": "(configuration not stated)", "inhibition": "17.9% (inactive)"}
{"molecule": "O=C(NCN1CCN(CCO)CC1)c1cnccn1", "inhibition": "-5.66% (inactive)"}
{"molecule": "COc1ccc2c(c1OC)C(=O)c1ccccc1C2=O", "inhibition": "1.8% (inactive)"}
{"molecule": "Cc1c(NC(=O)/C=C/C(=O)O)cccc1[N+](=O)[O-]", "inhibition": "6.96% (inactive)"}
{"molecule": "CCOc1cc(C(=O)Nc2ncccn2)cc(OCC)c1OCC", "inhibition": "-2.73% (inactive)"}
{"molecule": "CCOC(=O)N1CCN(C(=O)C2CCN(c3ncnc4c3sc3cccc(F)c34)CC2)CC1", "inhibition": "2.07% (inactive)"}
{"molecule": "CCCCNC(=S)NNC(=O)c1cc(C)on1", "inhibition": "6.93% (inactive)"}
{"molecule": "CCOC(=O)c1ccc(N2C(=O)CC(N3CC(C)OC(C)C3)C2=O)cc1", "note": "(configuration not stated)", "inhibition": "7.03% (inactive)"}
{"molecule": "Cc1ccc(NC(=O)N2CCC(c3nc4c(nnn4Cc4c(F)cccc4Cl)c(=O)[nH]3)CC2)cc1", "inhibition": "8.76% (inactive)"}
{"molecule": "Cc1ccc(CNC(=O)C2CC(=O)N(C3CCCCCCC3)C2)cc1", "note": "(configuration not stated)", "inhibition": "11.5% (inactive)"}
{"molecule": "COc1cc(SC)ccc1C(=O)NCCOc1ccccc1Cl", "inhibition": "28.9% (inactive)"}
{"molecule": "Cn1c(C(=O)NCCCN2CCCCC2)cc2sccc21", "inhibition": "2.29% (inactive)"}
{"molecule": "NC(=O)C1CCN(C(=O)c2ccc(-c3ccccc3)cc2)CC1", "inhibition": "6.88% (inactive)"}
{"molecule": "O=C(C(c1ccccc1)c1ccccc1)N1CCN(CC(O)COc2ccccc2)CC1", "note": "(configuration not stated)", "inhibition": "9.41% (inactive)"}
{"molecule": "O=C(Cc1ccccc1)N/N=C/c1ccc(Cl)cc1Cl", "inhibition": "24.5% (inactive)"}
{"molecule": "O=c1c2ccccc2oc2nc3n(c(=O)c12)CCCS3", "inhibition": "0.28% (inactive)"}
{"molecule": "CCOC(=O)c1cc2cc(C)ccc2[nH]1", "inhibition": "10.2% (inactive)"}
{"molecule": "Cc1cc(C(=O)Nc2c(C)nn(Cc3ccccc3)c2C)on1", "inhibition": "8.88% (inactive)"}
{"molecule": "O=S(=O)(c1ccc(OCC(O)CN2CCN(c3ccccc3Cl)CC2)cc1)N1CCOCC1", "note": "(configuration not stated)", "inhibition": "-0.44% (inactive)"}
{"molecule": "O=C(CNC(=O)c1ccc(Cl)cc1Cl)NCC(=O)Nc1ccccc1N1CCOCC1", "inhibition": "1.21% (inactive)"}
{"molecule": "O=S(=O)(c1ccc(F)cc1)n1ccc(-c2cnc(-c3ccccc3)s2)n1", "inhibition": "6.8% (inactive)"}
{"molecule": "CC(C)NC(=O)C(=O)N/N=C/c1ccco1", "inhibition": "4.76% (inactive)"}
{"molecule": "Cc1ccc2cccc(S(=O)(=O)N3CCN(c4ccccc4F)CC3)c2n1", "inhibition": "37.7% (active)"}
{"molecule": "COc1ccc(-c2nc3ccccc3n2CCC(C)C)cc1OC", "inhibition": "44.3% (active)"}
{"molecule": "Cc1cc2cc3c(cc2nc1SCC(=O)Nc1c(C)cccc1C)CCC3", "inhibition": "13.7% (inactive)"}
{"molecule": "O=C(COC(=O)CCC(=O)c1cccs1)NCc1ccco1", "inhibition": "34.5% (active)"}
{"molecule": "C=CCn1c(-c2ccc3[nH]c(C)c(C)c3c2)n[nH]c1=S", "inhibition": "3.87% (inactive)"}
{"molecule": "CCCn1nc2cc(C(=O)NCc3ccccc3)ccc2c1OCC", "inhibition": "-6.87% (inactive)"}
{"molecule": "CC1=C(C)CC(C(=O)NNC(=O)c2ccccc2O)C(C(=O)O)C1", "note": "(configuration not stated)", "inhibition": "-0.3% (inactive)"}
